From PubChem BioAssay
Activity calls are given as the source filed them. Unless noted, no rule for the calls is given here.

Columns and labels:
[1] = system: Wnt5a (protein binding on small-molecule microarray); test: small molecules binding Wnt5a protein – biophysical, small-molecule microarray, 635/667 nm fluorescence, primary screen (AID 1142); settings: 635 nm fluorescence, higher = more signal;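 also: fluorescence read at 667 nm with signal to noise per printed feature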
[2] = ATP-based viability of Huh7 replicon cells – cell-based, CellTiter-Glo luminescence, basal, 48 h, cytotoxicity control for HCV replication inhibitor project, primary screen (AID 1143); settings: higher = more signal, called active from +8 up or from −8 down;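 also: Huh7 hepatoma cells carrying a hepatitis C replication reporter with no stimulus; test concentration not given here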
[3] = Pseudomonas biofilm growth suppression – PAO1 strain, BacTiter-Glo luminescence, LB-PBS, primary screen (AID 1144); settings: P. aeruginosa PAO1 biofilm, 12 h, higher = more signal
[4] = basal CRE-LacZ reporter activity in PC12 – cell-based, unstimulated, primary screen (AID 1145); settings: no forskolin, luminescence, 4.5 h, higher = more signal, called active from +8 up or from −8 down
[5] = forskolin-driven CRE-LacZ activity in PC12 – cell-based, CRE-LacZ reporter, forskolin-stimulated, primary screen (AID 1146); settings: luminescence, 4.5 h, higher = more signal, called active from +8 up or from −8 down;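 also: PC12 cells with 6xCRE LacZ reporter stimulated by forskolin 10 µM; beta-galactosidase reporter signal reflecting CREB driven transcription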
[6] = target: Streptavidin (Streptomyces avidinii) (UniProt P22629); test: compounds binding control protein streptavidin – biophysical, small-molecule microarray, 635/667 nm fluorescence, artefact control for SMM compound annotation, primary screen (AID 1147); settings: higher = more signal;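 also: signal reflects streptavidin binding to arrayed compounds as a control protein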
[7] = probe aInhba binding on compound microarray – biochemical, small-molecule microarray, 635/667 nm fluorescence, primary screen (AID 1148); settings: higher = more signal;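 also: score merges 667nm spot fluorescence with signal-to-noise for antibody binding to printed compounds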
Torsin-1A (Homo sapiens) [8] = target: Torsin-1A (Homo sapiens) (UniProt O14656); test: TOR1A wild-type binding on microarray – cell lysate, small-molecule microarray, lysate, 635/667 nm, primary screen (AID 1149); settings: COS7 hTOR1A-WT lysate, 635 nm fluorescence, higher = more signal
Torsin-1A (Homo sapiens) [9] = target: Torsin-1A (Homo sapiens) (UniProt O14656); test: torsin A mutant lysate binding on microarrays – cell lysate, small-molecule microarray, COS7 lysate, 635/667 nm fluorescence, primary screen (AID 1150); settings: COS7 hTOR1A mutant lysate, 635 nm fluorescence, higher = more signal;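 also: score pools 667 nm emission and signal to noise measuring lysate protein binding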
[10] = system: Sonic hedgehog protein (Shh); test: Sonic hedgehog microarray binding compounds – biochemical, small-molecule microarray, 635/667 nm fluorescence, primary screen (AID 1151); settings: 635 nm fluorescence, higher = more signal;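 also: Shh protein binding to compounds spotted on small-molecule microarray slides; score combines spot fluorescence intensity with signal-to-noise across triplicate slides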
[11] = optical density shifts of acrAB sulA E. coli – strain DRC41, OD650, 48 h, E. coli filamentation inducer project, primary screen (AID 1152); settings: higher = more signal, called active from +8 up or from −8 down;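 also: E. coli MC1000 strain DRC41 lacking acrAB efflux pump and sulA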
[12] = probe aLefty1 binding on compound microarray – biochemical, small-molecule microarray, 635/667 nm fluorescence, primary screen (AID 1153); settings: higher = more signal;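 also: score merges spot fluorescence with signal-to-noise ratio from the scanned slide images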
[13] = plasmodial surface anion channel blockers, osmotic lysis – cell-based, P. falciparum Indochina, OD700, 1 h, primary screen (AID 1154); settings: P. falciparum Indochina infected RBC osmotic lysis, higher = more signal, called active from +8 up or from −8 down
[14] = plasmodial surface anion channel blockers, osmotic lysis – cell-based, P. falciparum Indochina, OD700, 2 h, primary screen (AID 1155);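 also: lysis reports solute entry through the parasite surface anion channel PSAC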; settings: P. falciparum Indochina infected erythrocytes, higher = more signal, called active from +8 up or from −8 down
[15] = changes in parasitized red cell lysis, either direction – P. falciparum Indochina, OD700, 3 h, PSAC antagonist project, primary screen (AID 1156); settings: P. falciparum-infected erythrocytes, osmotic lysis, higher = more signal, called active from +8 up or from −8 down
[16] = plasmodial surface anion channel blockers, osmotic lysis – cell-based, P. falciparum Indochina, OD700, 18 h, primary screen (AID 1157); settings: P. falciparum Indochina infected erythrocytes, osmotic lysis OD700, 18 h; higher = more signal, called active from +8 up or from −8 down
[17] = S6 kinase pathway phospho-S6 level changes – cell-based, A549, cytoblot, luminescence, serum-stimulated, primary screen (AID 1158); settings: 5 h, higher = more signal;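 also: serum-stimulated A549 lung adenocarcinoma cells; signal is phosphorylated S6 detected by cytoblot immunostaining with HRP secondary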
[18] = target: NADPH oxidase 2 (Homo sapiens) (UniProt P04839); test: compounds shifting NOX2 Amplex Red fluorescence – cell-based, HEK293-NOX2, PMA-stimulated, NOX inhibitor project, primary screen (AID 1159); settings: 45 min, higher = more signal, called active from +8 up or from −8 down; also: test concentration not given here
[19] = target: NADPH oxidase 4 (Homo sapiens) (UniProt Q9NPH5); test: compounds shifting NOX4 Amplex Red fluorescence – cell-based, HEK293-NOX4, tetracycline-induced, NOX inhibitor project, primary screen (AID 1160); settings: HEK293-NOX4, Amplex Red H2O2 fluorescence, 45 min; higher = more signal, called active from +8 up or from −8 down
[20] = target: NADPH oxidase 5 (Homo sapiens) (UniProt Q96PH1); test: compounds shifting NOX5 Amplex Red fluorescence – cell-based, HEK293-NOX5, NOX inhibitor project, primary screen (AID 1161); settings: HEK293-NOX5, ionomycin, 45 min, higher = more signal
NADPH oxidase 5 (Homo sapiens), sequence (Q96PH1 whole entry, looked up): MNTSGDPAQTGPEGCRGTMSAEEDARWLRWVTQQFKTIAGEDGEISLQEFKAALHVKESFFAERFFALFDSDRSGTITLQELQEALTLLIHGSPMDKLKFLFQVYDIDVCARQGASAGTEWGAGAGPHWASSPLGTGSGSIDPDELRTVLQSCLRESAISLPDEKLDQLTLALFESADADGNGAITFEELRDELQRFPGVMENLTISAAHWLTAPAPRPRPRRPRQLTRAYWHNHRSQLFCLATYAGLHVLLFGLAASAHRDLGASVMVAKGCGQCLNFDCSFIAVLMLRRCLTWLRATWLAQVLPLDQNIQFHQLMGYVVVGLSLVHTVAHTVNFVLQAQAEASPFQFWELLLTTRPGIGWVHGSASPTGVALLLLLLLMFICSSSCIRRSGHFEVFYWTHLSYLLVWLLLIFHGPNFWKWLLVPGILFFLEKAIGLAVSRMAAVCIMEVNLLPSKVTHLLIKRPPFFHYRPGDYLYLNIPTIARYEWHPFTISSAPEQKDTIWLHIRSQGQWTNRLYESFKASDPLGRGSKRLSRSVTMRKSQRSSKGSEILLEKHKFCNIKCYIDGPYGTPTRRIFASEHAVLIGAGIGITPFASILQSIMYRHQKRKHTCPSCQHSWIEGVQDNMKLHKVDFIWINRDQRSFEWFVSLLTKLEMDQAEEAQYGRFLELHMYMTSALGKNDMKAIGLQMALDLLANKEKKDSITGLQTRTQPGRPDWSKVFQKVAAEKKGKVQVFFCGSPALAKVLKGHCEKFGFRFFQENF

Streptavidin (Streptomyces avidinii), sequence (P22629 whole entry, looked up): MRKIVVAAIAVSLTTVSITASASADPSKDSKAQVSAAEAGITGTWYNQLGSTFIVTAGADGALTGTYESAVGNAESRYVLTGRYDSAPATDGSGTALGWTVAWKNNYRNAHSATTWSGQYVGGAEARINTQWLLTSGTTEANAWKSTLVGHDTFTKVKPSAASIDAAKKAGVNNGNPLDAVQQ
Torsin-1A (Homo sapiens), sequence (O14656 whole entry, looked up): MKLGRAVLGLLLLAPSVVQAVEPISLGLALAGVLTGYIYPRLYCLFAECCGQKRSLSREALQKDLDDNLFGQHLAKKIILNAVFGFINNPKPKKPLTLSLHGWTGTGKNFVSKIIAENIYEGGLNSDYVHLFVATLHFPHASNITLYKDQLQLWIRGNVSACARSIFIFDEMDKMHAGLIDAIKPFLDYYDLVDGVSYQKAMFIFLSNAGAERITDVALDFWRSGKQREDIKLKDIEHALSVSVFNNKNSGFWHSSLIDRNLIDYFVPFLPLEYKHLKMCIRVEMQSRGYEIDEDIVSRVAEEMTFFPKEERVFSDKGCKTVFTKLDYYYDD
NADPH oxidase 4 (Homo sapiens), sequence (Q9NPH5 whole entry, looked up): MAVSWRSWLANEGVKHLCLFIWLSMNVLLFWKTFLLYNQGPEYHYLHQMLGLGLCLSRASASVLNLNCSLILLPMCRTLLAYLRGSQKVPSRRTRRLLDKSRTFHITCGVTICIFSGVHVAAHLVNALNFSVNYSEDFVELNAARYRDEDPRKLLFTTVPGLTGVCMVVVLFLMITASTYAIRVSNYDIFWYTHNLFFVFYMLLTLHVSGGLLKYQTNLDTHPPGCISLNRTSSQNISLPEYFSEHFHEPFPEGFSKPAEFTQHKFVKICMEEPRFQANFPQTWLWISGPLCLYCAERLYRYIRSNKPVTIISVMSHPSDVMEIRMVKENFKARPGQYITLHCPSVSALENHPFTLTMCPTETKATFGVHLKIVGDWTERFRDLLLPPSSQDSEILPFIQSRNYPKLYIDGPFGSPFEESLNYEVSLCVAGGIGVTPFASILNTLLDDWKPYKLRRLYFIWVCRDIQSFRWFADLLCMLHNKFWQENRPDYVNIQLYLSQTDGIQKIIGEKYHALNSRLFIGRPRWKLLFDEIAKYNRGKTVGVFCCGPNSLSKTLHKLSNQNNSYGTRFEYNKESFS
NADPH oxidase 2 (Homo sapiens), sequence (P04839 whole entry, looked up): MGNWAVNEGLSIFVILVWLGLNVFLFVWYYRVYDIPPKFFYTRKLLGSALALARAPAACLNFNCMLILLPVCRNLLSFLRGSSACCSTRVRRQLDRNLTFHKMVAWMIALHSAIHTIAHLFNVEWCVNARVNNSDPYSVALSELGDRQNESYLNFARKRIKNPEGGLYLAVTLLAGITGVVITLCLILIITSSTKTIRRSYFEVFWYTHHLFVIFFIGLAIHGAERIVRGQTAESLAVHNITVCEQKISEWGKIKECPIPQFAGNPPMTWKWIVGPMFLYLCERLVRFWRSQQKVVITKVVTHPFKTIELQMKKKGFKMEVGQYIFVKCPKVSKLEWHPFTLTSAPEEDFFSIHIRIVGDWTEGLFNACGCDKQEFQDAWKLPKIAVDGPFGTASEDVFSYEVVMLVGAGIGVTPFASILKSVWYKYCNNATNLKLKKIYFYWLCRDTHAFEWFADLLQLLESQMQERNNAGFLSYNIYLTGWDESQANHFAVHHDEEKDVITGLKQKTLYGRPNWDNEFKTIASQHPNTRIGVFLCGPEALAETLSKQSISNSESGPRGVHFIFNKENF

For Cc1ccc(S[C@]2(C(=O)NCCN3CCOCC3)CC(=O)N(Cc3ccccc3)[C@@H]2c2ccc(CO)cc2I)cc1, the composite z-score [1] was 0.0376, the z-score [2] was -5.17 (inactive) and the z-score [3] was -0.779 (inactive). For the same molecule, the z-score [4] was -0.114 (inactive), the z-score [5] was 1.8 (inactive) and the composite z-score [6] was -0.755. It also gave a composite z-score [7] of -0.0719, a composite z-score (Torsin-1A (Homo sapiens) [8]) of -1.46 and a composite z-score (Torsin-1A (Homo sapiens) [9]) of 0.59. For the same molecule, the composite z-score [10] was -0.685, the z-score [11] was 0.434 (inactive) and the composite z-score [12] was 0.0752. The z-score [13] was 8.54 (active), the z-score [14] was 0.37 (inactive) and the z-score [15] was 1.13 (inactive). The z-score [16] was -1.19 (inactive), the z-score [17] was 2.42 and the z-score [18] was 1.99 (inactive). For the same molecule, the z-score [19] was -2.89 (inactive) and the z-score [20] was 0.422.

In the case of Cc1ccc(S[C@]2(C(=O)NCC(F)(F)F)CC(=O)N(C(C)C)[C@@H]2c2ccc(CO)cc2I)cc1, the composite z-score [1] is reported as 0.0446, the z-score [2] is reported as -1.53 (inactive) and the z-score [3] is reported as 0.111 (inactive). For the same molecule, the z-score [4] was 0.118 (inactive), the z-score [5] was 0.725 (inactive) and the composite z-score [6] was -0.563. It also gave a composite z-score [7] of -0.128, a composite z-score (Torsin-1A (Homo sapiens) [8]) of -0.846 and a composite z-score (Torsin-1A (Homo sapiens) [9]) of -0.474. For the same molecule, the composite z-score [10] was -0.594, the z-score [11] was 0.302 (inactive) and the composite z-score [12] was 0.108. For the same molecule, the z-score [13] was 4.6 (inactive), the z-score [14] was 0.383 (inactive) and the z-score [15] was 0.24 (inactive). For the same molecule, the z-score [16] was 0.548 (inactive), the z-score [17] was 0.303 and the z-score [18] was 1.81 (inactive). For the same molecule, the z-score [19] was -2.38 (inactive) and the z-score [20] was 1.5.

In the case of O=C(c1ccccc1)N1Cc2ccccc2[C@@H]2OC(c3ccc(OCCCO)cc3)=N[C@]2(Cc2ccccc2)C1=O, the composite z-score [1] is reported as 0.624, the z-score [2] is reported as -3.55 (inactive) and the z-score [3] is reported as -0.554 (inactive). The z-score [4] was 1.35 (inactive), the z-score [5] was 0.715 (inactive) and the composite z-score [6] was 0.215. It also gave a composite z-score [7] of 0.188, a composite z-score (Torsin-1A (Homo sapiens) [8]) of 0.236 and a composite z-score (Torsin-1A (Homo sapiens) [9]) of 0.423. For the same molecule, the composite z-score [10] was 1.33, the z-score [11] was -0.672 (inactive) and the composite z-score [12] was 0.343. For the same molecule, the z-score [13] was 10.8 (active), the z-score [14] was 1.35 (inactive) and the z-score [15] was 1.25 (inactive). For the same molecule, the z-score [16] was 1.23 (inactive), the z-score [17] was -0.118 and the z-score [18] was -0.893 (inactive). For the same molecule, the z-score [19] was 0.418 (inactive) and the z-score [20] was -0.781.

In the case of O=C1O[C@H](c2ccccc2)[C@H](c2ccccc2)N2[C@H]1[C@@H](C(=O)O)[C@]1(C(=O)Nc3ccc(C#CCCO)cc31)[C@H]2c1ccc(O)cc1, the composite z-score [1] is reported as -0.0604, the z-score [2] is reported as -1.04 (inactive) and the z-score [3] is reported as 0.301 (inactive). The z-score [4] was -1.28 (inactive), the z-score [5] was -1.37 (inactive) and the composite z-score [6] was -0.668. It also gave a composite z-score [7] of 0.161, a composite z-score (Torsin-1A (Homo sapiens) [8]) of 0.309 and a composite z-score (Torsin-1A (Homo sapiens) [9]) of 0.499. The composite z-score [10] was 0.0441, the z-score [11] was 1.4 (inactive) and the composite z-score [12] was 0.334. The z-score [13] was 1.43 (inactive), the z-score [14] was 0.4 (inactive) and the z-score [15] was 0.735 (inactive). For the same molecule, the z-score [16] was 0.531 (inactive), the z-score [17] was 0.282 and the z-score [18] was -0.185 (inactive). For the same molecule, the z-score [19] was -0.455 (inactive) and the z-score [20] was 0.157.

For O=C1O[C@H](c2ccccc2)[C@H](c2ccccc2)N2[C@H]1[C@@H](C(=O)Nc1nc3ccccc3s1)[C@]1(C(=O)Nc3ccc(C#CC4(O)CCCCCC4)cc31)[C@H]2c1ccc(OCCO)cc1, the composite z-score [1] was 0.248, the z-score [2] was -1.04 (inactive) and the z-score [3] was -1.88 (inactive). The z-score [4] was -0.402 (inactive), the z-score [5] was 0.858 (inactive) and the composite z-score [6] was 1.18. The composite z-score [7] was 0.284, the composite z-score (Torsin-1A (Homo sapiens) [8]) was 0.401 and the composite z-score (Torsin-1A (Homo sapiens) [9]) was 1.01. The composite z-score [10] was 1.68, the z-score [11] was -0.558 (inactive) and the composite z-score [12] was 0.338. The z-score [13] was 3.28 (inactive), the z-score [14] was 1.58 (inactive) and the z-score [15] was 0.501 (inactive). The z-score [16] was 1.67 (inactive), the z-score [17] was -0.239 and the z-score [18] was 0.286 (inactive). The z-score [19] was 0.11 (inactive) and the z-score [20] was -0.0468.
